From PubChem BioAssay (Tox21)
Records with an inconclusive call do not appear. Activity calls are given as the source filed them. The call rests on the fitted dose curve; in most records, active means well fitted curve in the direction sought with a large enough effect in the repeat runs; inconclusive means weak or mixed curves; inactive means no such curve, though single readings can be large; an effect the other way counts as inactive or inconclusive.

Experiments:
[1] = A CellTox Green Cytotoxicity Assay to monitor cytotoxicity in HepG2 cells - 8 hour (AID 1224890); further: nearly all actives have a fitted effect of over 45% in size
Procedure, shortened: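 Nonlytic assay: viable cells exclude the dye, so fluorescence scales with cell death. HepG2 at 600 cells/well, compounds added after 5 h, signal read across 40 h.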

[2] = qHTS assay to identify small molecule antagonists of the estrogen receptor alpha (ER-alpha) signaling pathway using the BG1 cell line in the presence of 0.1 nM 17-beta-estradiol - cell viability counter screen (AID 1259241); further: nearly all actives have a fitted effect of over 40% in size
Procedure, shortened: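 VM7Luc4E2, 4,000 cells/well, phenol red-free medium + 10% charcoal-stripped FBS; 24 hr plating; cpd + 0.1 nM E2 final, 22 hr 37C/5% CO2; CellTiter-Fluor 30 min, fluorescence.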

[3] = qHTS assay to identify small molecule antagonists of the androgen receptor (AR) signaling pathway using the MDA cell line in the presence of 0.5 nM R1881 - cell viability counter screen (AID 1259242); further: nearly all actives have a fitted effect of over 45% in size
Procedure, shortened: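 R1881 at 0.5 nM final stimulated MDA-kb2 cells during 16 hr compound treatment at 37C. Cytotoxicity read: CellTiter-Fluor fluorescence after 30 min.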

[4] = target: Estrogen receptor (Homo sapiens) (UniProt P03372); experiment: qHTS assay to identify small molecule antagonists of the estrogen receptor alpha (ER-alpha) signaling pathway using the BG1 cell line in the presence of 0.1 nM 17-beta-estradiol (AID 1259244); further: nearly all actives have a fitted effect of over 50% in size
Procedure, shortened: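 VM7Luc4E2; 4xERE-luciferase; 0.1 nM E2 final; 22 h co-incubation, 37C; ONE-Glo luminescence after 30 min at room temperature.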

[5] = qHTS assay to identify small molecule HDAC inhibitors (AID 1259364);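 further: wild-type HCT-116 cells with endogenous class I/II HDAC activity; top concentration of the series differs between compounds; nearly all actives have a fitted effect of over 45% in size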
Procedure, shortened: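 Relative class I and II HDAC activity is taken from the luminogenic signal in HCT-116 cells, with compound exposure 2 hr and reagent development 30 min at room temperature.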

[6] = qHTS assay to identify small molecule HDAC inhibitors - cell viability counter screen (AID 1259365); further: series mostly up to about 92 µM; nearly all actives have a fitted effect of over 50% in size
Procedure, shortened: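 Luminescence from CellTiter-Glo, developed 30min at room temperature, reports viability of wild-type HCT-116 cells treated 2hr with compounds at 37 C and 5% CO2 after overnight plating.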

[7] = qHTS assay to identify small molecule agonists of the sonic hedgehog signaling (Shh) pathway - cell viability counter screen (AID 1259366); further: nearly all actives have a fitted effect of over 50% in size
Procedure, shortened: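 Cytotoxicity counter screen run in the same wells as the Shh reporter assay. NIH/3T3 cells carrying a Gli1 response element–driven luciferase were treated with DMSO-dissolved compounds for 24hr, and live-cell protease activity was measured with CellTiter-Fluor.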

[8] = qHTS assay to identify small molecule antagonists of the sonic hedgehog signaling (Shh) pathway - cell viability counter screen (AID 1259367); further: nearly all actives have a fitted effect of over 55% in size
Procedure, shortened: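 NIH/3T3-derived Gli1-Luc reporter cells, 2,000/well, plated 4 hr before compound addition, then stimulated with conditioned medium for 24 hr at 37C. Viability measured in the same wells by CellTiter-Fluor fluorescence, reagent added at 23 hr for 1 hr.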

Measured: Potency

Estrogen receptor (Homo sapiens), sequence (P03372 whole entry, looked up): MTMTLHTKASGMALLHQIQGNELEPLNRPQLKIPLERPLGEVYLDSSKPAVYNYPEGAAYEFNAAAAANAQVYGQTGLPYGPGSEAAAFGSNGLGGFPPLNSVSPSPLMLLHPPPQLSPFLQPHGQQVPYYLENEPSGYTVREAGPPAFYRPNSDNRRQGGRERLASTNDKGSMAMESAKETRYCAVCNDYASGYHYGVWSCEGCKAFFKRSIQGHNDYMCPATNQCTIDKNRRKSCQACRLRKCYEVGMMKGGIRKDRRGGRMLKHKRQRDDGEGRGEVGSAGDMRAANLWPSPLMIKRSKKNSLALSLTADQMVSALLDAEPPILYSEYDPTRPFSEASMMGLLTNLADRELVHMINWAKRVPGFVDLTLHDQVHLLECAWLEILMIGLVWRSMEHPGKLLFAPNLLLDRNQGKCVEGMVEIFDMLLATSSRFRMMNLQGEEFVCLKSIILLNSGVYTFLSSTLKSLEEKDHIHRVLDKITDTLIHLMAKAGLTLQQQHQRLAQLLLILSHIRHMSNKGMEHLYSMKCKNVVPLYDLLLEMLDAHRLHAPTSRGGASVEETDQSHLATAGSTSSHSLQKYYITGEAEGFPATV

C=C(C)[C@@H]1CCC2=CC(=O)C[C@@H](C)[C@]2(C)C1
inactive: all assays above

O=[N+]([O-])c1ccc(Oc2ccc([N+](=O)[O-])cc2)cc1
inactive: all assays above

CC/C=C\C#N
inactive: all assays above

C(=C(c1ccccc1)c1ccccc1)c1ccccc1
inactive: all assays above

C=CCOCC(O)CS(=O)(=O)O (stereo not drawn)
inactive: all assays above

CC(C)=CCC/C(C)=C/C(=O)O
inactive: all assays above

CN(C)C(=O)Nc1ccccc1
inactive: all assays above

CC1=CC(C)C(C=O)C(C)C1 (stereo not drawn)
inactive: all assays above

CC(C)COC(=O)c1ccccc1O
inactive: all assays above

CC12CCC(CC1=O)C2(C)C (stereo not drawn)
inactive: all assays above

CCOC(=O)Cn1c(=O)sc2cccc(Cl)c21
inactive: all assays above

Cc1ccc(Nc2ccc(O)c3c2C(=O)c2ccccc2C3=O)cc1
inactive: all assays above

CC(C)=CC(=O)O
not listed: [8]
inactive: all other assays above

NC(=O)Nc1nc2ccccc2[nH]1
inactive: all assays above

O=[N+]([O-])c1ccc(CCO)cc1
inactive: all assays above

CCCCCCCCCCCl
inactive: all assays above

Nc1cc(N)cc(C(=O)O)c1
inactive: all assays above

O=C(O)C1CCC1
inactive: all assays above

CCCc1ccc(N)cc1
inactive: all assays above

CCCC(C)C(=O)O (stereo not drawn)
inactive: all assays above

COC[C@H](c1ccc(C(F)(F)F)cc1)N1CCN(C2(C)CCN(C(=O)c3c(C)ncnc3C)CC2)C[C@H]1C
inactive: all assays above

C=C[Si](OC)(OC)OC
inactive: all assays above

CC(=O)CCc1ccc(O)cc1
inactive: all assays above

OCC(CO)(CO)COCC(CO)(CO)CO
inactive: all assays above

CC(C)(C)C(=O)/C=C/c1ccc(Cl)cc1
inactive: all assays above

O=C(O)c1cccc(C(=O)O)n1
inactive: all assays above

CCCCC1CCCCC(=O)O1 (stereo not drawn)
inactive: all assays above

Nc1ncnc2c1ncn2Cc1c(F)cccc1Cl
inactive: all assays above
